Laboratory results: PubChem BioAssay (Tox21)
Results filed as inconclusive are left out. Calls of active or inactive are those of the source. Unless noted, calls come from the whole dose curve.

Columns and labels:
[1] = Nuclear factor erythroid 2-related factor 2/antioxidant responsive element (Nrf2/ARE) small molecule agonists: qHTS cell viability counter screen in human keratinocytes (AID 1919968; active = well fitted curve in the direction sought with a large enough effect in the repeat runs; an effect the other way counts as inactive or inconclusive; note: nearly all actives have a fitted effect of over 55% in size)
Summary of the method: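 Stably transfected HaCaT (KeratinoSens), 1,500/well. Test agents in DMSO were applied for 23 h, 37 C/5% CO2. CellTiter-Fluor was incubated 1 h before the fluorescence read.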

[2] = target: KiSS-1 receptor (Homo sapiens) (UniProt Q969F8); assay: Human kisspeptin (KISS1R) small molecule agonists, calcium flux assay in KISS1R-HEK293 cells (AID 1920064; active = well fitted curve in the direction sought with a large enough effect in the repeat runs; an effect the other way counts as inactive or inconclusive)
KiSS-1 receptor (Homo sapiens), sequence (Q969F8 whole entry, looked up): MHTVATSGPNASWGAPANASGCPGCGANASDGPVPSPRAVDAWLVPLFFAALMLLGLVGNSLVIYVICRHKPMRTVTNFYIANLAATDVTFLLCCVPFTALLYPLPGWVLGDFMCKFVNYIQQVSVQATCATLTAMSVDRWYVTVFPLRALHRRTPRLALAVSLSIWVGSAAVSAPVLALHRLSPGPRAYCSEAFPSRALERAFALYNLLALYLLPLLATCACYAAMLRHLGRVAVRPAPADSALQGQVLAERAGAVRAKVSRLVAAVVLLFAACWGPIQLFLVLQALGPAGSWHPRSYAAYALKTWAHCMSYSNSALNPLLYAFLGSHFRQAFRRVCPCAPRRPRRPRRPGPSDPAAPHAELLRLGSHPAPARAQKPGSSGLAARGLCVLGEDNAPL
Summary of the method: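 After overnight (18 h) culture at 37 C/5% CO2, human KISS1R-HEK293 cells received calcium dye for 1 h, then test compound; emission at 540 nm (excitation 480 nm) was tracked for 3 min.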

[3] = G protein-coupled receptor (GPCR) small molecule agonists, calcium flux assay: HEK293 wild type cell line counter screen (AID 1920065)
Summary of the method: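 Following 18 h incubation at 37 C/5% CO2, plates got calcium dye for 1 h; compounds, ATP or DMSO were then pinned in and fluorescence followed kinetically (480/540 nm).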

[4] = p53 small molecule agonists, cell-based qHTS assay with human liver microsomes (AID 1963577);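 note: p53 response element beta-lactamase reporter cells with liver microsomes plus NADPH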
Summary of the method: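 Metabolically competent format: test substances, human liver microsomes and NADPH (both 0.5 mg/mL final) incubated with p53RE-bla cells 16 h at 37 C. Beta-lactamase reporter signal then quantified by fluorescence.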

[5] = p53 small molecule agonists, cell-based qHTS assay with rat liver microsomes (AID 1963578)
Summary of the method: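 Each plate received p53RE-bla cells, then compound, then rat liver microsomes and NADPH (both 0.5 mg/mL final). Plates were held 16 h at 37 C, and beta-lactamase activity was detected with LiveBLAzer over 2 h.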

[6] = p53 small molecule agonists, cell-based qHTS assay with human liver microsomes: qHTS cell viability counter screen (AID 1963579); note: nearly all actives have a fitted effect of over 45% in size
Summary of the method: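 Tox21 library compounds, delivered from DMSO stocks, were tested on p53RE-bla cells together with 0.5 mg/mL human liver microsomes and 0.5 mg/mL NADPH (final) over 16 h at 37 C; CellTiter-Glo luminescence served as the cytotoxicity measure.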

[7] = p53 small molecule agonists, cell-based qHTS assay with rat liver microsomes: qHTS cell viability counter screen (AID 1963580); note: nearly all actives have a fitted effect of over 45% in size
Summary of the method: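 Cytotoxicity counter screen: intracellular ATP measured by CellTiter-Glo luminescence in the same wells as the beta-lactamase reporter read, on HCT-116 p53RE-bla cells exposed 16 h at 37 C to compounds with rat liver microsomes and NADPH, each 0.5 mg/mL final.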

[8] = p53 small molecule agonists, cell-based qHTS assay: qHTS cell viability counter screen (AID 1963581); note: nearly all actives have a fitted effect of over 45% in size
Summary of the method: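 qHTS counter screen: 16 h compound exposure at 37 C of p53RE-bla HCT-116 cells (4,000 per well, seeded 5 h prior), cell viability by ATP luminescence.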

[9] = p53 small molecule agonists, cell-based qHTS assay (AID 1963582; active = well fitted activation curve with a large enough effect in the signal ratio in the repeat runs, not every such curve was filed as active; the % refers to the signal ratio)
Summary of the method: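 Measured: fluorescence from cleaved LiveBLAzer substrate. System: p53RE-bla cells, 16 h compound treatment at 37 C, 2 h substrate step at room temperature.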

[10] = target: 5-hydroxytryptamine receptor 2A (Homo sapiens) (UniProt P28223); assay: 5-hydroxytryptamine receptor 2A (HTR2A) small molecule antagonists, cell-based qHTS assay (AID 1963586); note: nearly all actives have a fitted effect of over 45% in size
5-hydroxytryptamine receptor 2A (Homo sapiens), sequence (P28223 whole entry, looked up): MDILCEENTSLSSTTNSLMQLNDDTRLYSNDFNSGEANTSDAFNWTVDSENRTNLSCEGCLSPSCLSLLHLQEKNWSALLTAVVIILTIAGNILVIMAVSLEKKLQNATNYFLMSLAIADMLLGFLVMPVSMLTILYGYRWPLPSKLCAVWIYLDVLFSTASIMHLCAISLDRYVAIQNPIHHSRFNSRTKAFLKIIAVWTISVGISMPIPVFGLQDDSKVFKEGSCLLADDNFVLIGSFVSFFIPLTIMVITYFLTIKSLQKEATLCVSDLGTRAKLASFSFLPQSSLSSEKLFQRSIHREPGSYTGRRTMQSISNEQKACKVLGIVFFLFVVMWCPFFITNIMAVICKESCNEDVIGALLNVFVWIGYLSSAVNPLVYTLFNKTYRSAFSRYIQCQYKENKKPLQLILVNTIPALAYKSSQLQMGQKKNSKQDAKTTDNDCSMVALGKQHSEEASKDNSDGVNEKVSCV
Summary of the method: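 CHO cells stably expressing human HTR2A were plated for 18 h at 37 C, then loaded with calcium dye for 1 h. Compounds were preincubated 5 min at room temperature before DOI (4 nM solution) was added. Kinetic fluorescence was read for 3 min.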

[11] = target: 5-hydroxytryptamine receptor 2A (Homo sapiens) (UniProt P28223); assay: 5-hydroxytryptamine receptor 2A (HTR2A) small molecule agonists, cell-based qHTS assay (AID 1963587); note: nearly all actives have a fitted effect of over 30% in size
Summary of the method: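 CHO cells stably expressing human HTR2A, plated 18 h, loaded with calcium dye 1 h at 37 C. Agonist mode: compounds added and intracellular calcium fluorescence recorded kinetically for 2 min at 1 sec intervals.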

[12] = target: Muscarinic acetylcholine receptor M1 (Homo sapiens) (UniProt P11229); assay: Cholinergic receptor muscarinic 1 (CHRM1) small molecule antagonists, cell-based qHTS assay (AID 1963588); note: nearly all actives have a fitted effect of over 40% in size
Muscarinic acetylcholine receptor M1 (Homo sapiens), sequence (P11229 whole entry, looked up): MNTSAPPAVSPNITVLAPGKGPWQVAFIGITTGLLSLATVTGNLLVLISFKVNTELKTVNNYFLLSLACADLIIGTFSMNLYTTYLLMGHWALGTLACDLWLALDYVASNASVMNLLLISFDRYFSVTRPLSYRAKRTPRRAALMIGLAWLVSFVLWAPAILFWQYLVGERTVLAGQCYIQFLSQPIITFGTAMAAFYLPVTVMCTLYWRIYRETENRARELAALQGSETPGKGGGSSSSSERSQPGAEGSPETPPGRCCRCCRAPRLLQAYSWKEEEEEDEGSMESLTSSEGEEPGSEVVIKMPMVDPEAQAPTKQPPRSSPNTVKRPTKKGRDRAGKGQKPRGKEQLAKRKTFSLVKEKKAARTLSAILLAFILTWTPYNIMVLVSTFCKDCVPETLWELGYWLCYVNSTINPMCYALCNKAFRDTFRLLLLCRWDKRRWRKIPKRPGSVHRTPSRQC
Summary of the method: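 Compounds were tested at 15 concentrations in three independent runs. Dye-loaded CHRM1-CHO cells were exposed 5 min at room temperature before stimulation by acetylcholine added at 50nM. Intracellular calcium was read kinetically on FDSS for 3 min.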

[13] = target: Muscarinic acetylcholine receptor M1 (Homo sapiens) (UniProt P11229); assay: Cholinergic receptor muscarinic 1 (CHRM1) small molecule agonists, cell-based qHTS assay (AID 1963589); note: nearly all actives have a fitted effect of over 35% in size
Summary of the method: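 Kinetic fluorescence (1 s intervals) of calcium-sensitive dye in human M1 CHO cells after compound addition; cells pre-incubated 18 h at 37 C/5% CO2 and dye-loaded 1 h.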

[14] = cAMP Responsive Elements (CRE) small molecule agonists, cell-based qHTS assay (AID 1963590)
Summary of the method: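 Test agents in DMSO were incubated 3 h at 37 C/5% CO2 with CRE-bla HEK 293T cells seeded 18 h earlier; LiveBLAzer B/G FRET substrate was added and read after 2 h at room temperature.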

[15] = cAMP Responsive Elements (CRE) small molecule antagonists, cell-based qHTS assay (AID 1963591; active = well fitted inhibition curve with a large enough effect in the signal ratio in the repeat runs, not every such curve was filed as active; the % refers to the signal ratio)
Summary of the method: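 Reporter line CRE-bla HEK 293T in dialyzed-FBS DMEM; cells preincubated 18 h, treated 3 h with compound plus NKH477 (0.25 uM final); LiveBLAzer FRET, 2 h RT.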

[16] = target: Beta-2 adrenergic receptor (Homo sapiens) (UniProt P07550); assay: Adrenergic beta2 receptor (ADRB2) small molecule antagonists, cell-based qHTS assay (AID 1963592); note: series mostly up to about 92 µM; nearly all actives have a fitted effect of over 50% in size
Beta-2 adrenergic receptor (Homo sapiens), sequence (P07550 whole entry, looked up): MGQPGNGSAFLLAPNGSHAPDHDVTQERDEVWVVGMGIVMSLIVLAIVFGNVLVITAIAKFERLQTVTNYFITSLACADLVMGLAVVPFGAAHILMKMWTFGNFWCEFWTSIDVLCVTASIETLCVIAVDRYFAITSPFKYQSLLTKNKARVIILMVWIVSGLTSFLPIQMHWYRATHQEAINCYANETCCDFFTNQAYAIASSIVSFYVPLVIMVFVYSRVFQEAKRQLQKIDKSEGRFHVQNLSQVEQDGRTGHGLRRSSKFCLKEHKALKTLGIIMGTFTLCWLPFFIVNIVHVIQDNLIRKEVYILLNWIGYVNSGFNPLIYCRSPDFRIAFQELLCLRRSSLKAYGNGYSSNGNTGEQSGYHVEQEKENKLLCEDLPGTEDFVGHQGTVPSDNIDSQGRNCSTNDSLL
Summary of the method: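 Assay format: CHO-ADRB2 cells, 18-20hr seeding at 37C/5% CO2, then compound plus 1nM isoproterenol agonist mix for 0.5hr RT. Homogeneous time-resolved fluorescence cAMP detection after 1hr, expressed as 665/615 nm ratio.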

[17] = target: Beta-2 adrenergic receptor (Homo sapiens) (UniProt P07550); assay: Adrenergic beta2 receptor (ADRB2) small molecule agonists, cell-based qHTS assay (AID 1963593);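 note: CHO cells stably overexpressing human ADRB2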
Summary of the method: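 CHO cells stably over-expressing ADRB2 were plated overnight at 37C, then dosed with compounds plus a stimulation mix containing 100uM IBMX and 25uM Ro-20-1724 for 0.5hr at room temperature. cAMP was measured by HTRF competition, 1hr.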

[18] = target: D(2) dopamine receptor (Homo sapiens) (UniProt P14416); assay: Dopamine D2 receptor (DRD2) small molecule agonists, cell-based qHTS assay (AID 1963594); note: nearly all actives have a fitted effect of over 35% in size
D(2) dopamine receptor (Homo sapiens), sequence (P14416 whole entry, looked up): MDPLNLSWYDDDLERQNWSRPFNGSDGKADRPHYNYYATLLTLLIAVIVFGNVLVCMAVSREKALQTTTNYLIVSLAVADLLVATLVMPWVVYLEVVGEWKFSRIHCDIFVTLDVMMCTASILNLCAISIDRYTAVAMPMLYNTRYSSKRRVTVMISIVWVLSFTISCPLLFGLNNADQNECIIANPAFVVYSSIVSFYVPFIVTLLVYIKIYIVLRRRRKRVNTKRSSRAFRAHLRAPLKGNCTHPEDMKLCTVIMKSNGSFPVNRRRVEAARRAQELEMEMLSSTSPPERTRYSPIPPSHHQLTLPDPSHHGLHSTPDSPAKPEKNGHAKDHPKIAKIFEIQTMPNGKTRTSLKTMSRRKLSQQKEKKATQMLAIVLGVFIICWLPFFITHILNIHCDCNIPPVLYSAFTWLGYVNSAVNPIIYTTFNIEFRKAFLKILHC
Summary of the method: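 HEK293 cells stably expressing human DRD2, pre-treated with PDE inhibitor Ro20-1724 (0.1 mM final) and compound 10 min at room temperature, then stimulated with NKH477 (200nM […]) for 30 min. cAMP read by HTRF (665/620 nm).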

[19] = target: D(2) dopamine receptor (Homo sapiens) (UniProt P14416); assay: Dopamine D2 receptor (DRD2) small molecule antagonists, cell-based qHTS assay (AID 1963595; active = well fitted inhibition curve with a large enough effect in the signal ratio in the repeat runs, with a control signal flat; the % refers to the signal ratio)
Summary of the method: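 HEK293 cells stably expressing DRD2 were preincubated with 0.1 mM Ro20-1724, then with compound for 10 min at room temperature. Cells were stimulated with 200 nM NKH477 plus 12 nM quinpirole for 30 min, and cAMP was read by HTRF.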

[20] = Nuclear factor erythroid 2-related factor 2/antioxidant responsive element (Nrf2/ARE) small molecule agonists: luciferase reporter gene qHTS assay in human keratinocytes (AID 1919969); note: nearly all actives have a fitted effect of over 35% in size

Measured: Potency

C=C(C)[C@@H]1CCC2=CCC[C@@H](C)[C@]2(C)C1
not listed: [20]
inactive: all other assays above

N#CCC(=O)O
not listed: [20]
inactive: all other assays above

CC(C)(C)OC=O
not listed: [20]
inactive: all other assays above

CC12CCC(C1)C(C)(C)C2O (stereo not drawn)
not listed: [20]
inactive: all other assays above

CCC(=O)O[C@@H]1C[C@H]2CC[C@]1(C)C2(C)C
not listed: [3] | [17]
inactive: all other assays above

CC(=O)OCC(=O)Nc1cc(C#N)cc(NC(=O)COC(C)=O)c1Cl
not listed: [18] | [19] | [20]
inactive: all other assays above

CCCCCC1CCCC(=O)O1 (stereo not drawn)
not listed: [3] | [10] | [17]
inactive: all other assays above
